Results from PubChem BioAssay (NCI).
About 83,000 compounds went through this panel and 20% of them were active in at least one assay; those are over-represented in the sample as a whole.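 Plates (96-well) were seeded with cells, treated with compound at one concentration, and incubated for 48 hours before percent growth was determined.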 A number with no mark means an inactive call. Calls of active or inactive are those of the source. Rule for the calls: active = growth percent below 10; inactive = the rest.

Each molecule was assayed on MDA-MB-468 breast (assay: NCI-60 one-dose screen, 48 h (100 = growth as untreated, 0 = no growth, -100 = all killed)). Details: 10 µM unless noted.

| Structure (SMILES) | growth |
| --- | --- |
| COc1ccc(-c2c3c(cn2Cc2cccc(OC)c2)-c2oncc2CCC3)cc1 | 88.7% |
| COc1ccc2nc3cc(Cl)ccc3c(NCCN)c2c1 | -61.6% (active) |
| CCC(c1ccc(O)cc1)C(CC)c1ccc(O)c(F)c1 (stereo not given) | 69.5% |
| Nc1[nH]c(=S)nc2oc(-c3ccccc3)c(-c3ccccc3)c12 | 98.8% |
| COc1cc(-c2nccc3[nH]c(-c4cccc5[nH]ccc45)nc23)cc(OC)c1OC | -26.1% (active) |
| COc1cc(OC)c(/C=C/S(=O)(=O)Cc2cnc(OC)c(N)c2)c(OC)c1 | 23.6% |
| CCN(CC)CCCCCCNc1cc(OC)c(Cl)c2cccnc12 | 32.1% |
| CNC(=O)c1cc(Oc2ccc3nc(NC(=O)Nc4ccc(Cl)c(Cl)c4)sc3c2)ccn1 | 68.3% |
| O=C1C=CC2(NN=C(c3ccccc3)N2c2ccccc2)c2cccc(O)c21 (stereo not given) | 36.2% |
| Cc1cc2c(cc1C)Nc1sc(NC(=O)CN3CCN(C)CC3)nc1C(=O)N2 | 105% |
| CCn1cc(C(=O)O)c(=O)c2cc(F)c(N3CCN(CC(=O)Nc4ccc(S(=O)(=O)Nc5nccc(C)n5)cc4)C(C)C3)c(F)c21 (stereo not given) | 96.4% |
| C=C1C(=O)O[C@H]2[C@H]1CC/C(COC(=O)NCCc1c[nH]c3ccc(OC)cc13)=C\CC[C@@]1(C)O[C@@H]21 | -44.9% (active) |
| CC(C)CSc1nc(N)nc2c1ncn2C1OC(CO)C(O)C1O (stereo not given) | 96.5% |
| Cc1cc(=O)n2nc(-c3c[nH]c4ccccc34)sc2n1 | 88.8% |
| C=C1C(=O)O[C@H]2[C@H]1CC/C(COC(=O)/C=C\C(=O)NCc1ccc(Cn3c(=O)sn(CCCl)c3=O)cc1)=C\CC[C@@]1(C)O[C@@H]21 | 43% |
| Cc1cccc(C)c1N1C(c2ccccc2)=NNC12C=CC(=O)c1c(O)cccc12 (stereo not given) | 85.1% |
| CC(=O)c1ccc2oc(=O)n(Cc3ccc(C#N)cc3)c(=O)c2c1 | 108% |
| O=C(NCc1ccccc1)C(Cl)Cl | 85.2% |
| CCN(CC)CCC(CNc1c(C)cnc2cc(Cl)ccc12)c1ccc(Cl)cc1 (stereo not given) | 19.3% |
| CCn1c(=S)[nH]c2c(=O)n(C)c(=O)n(C)c21 | 100% |
| O=C1N/C(=C\c2ccccc2)c2ncccc21 | 96.2% |
| O=C1NC(=O)c2c1c1c3ccccc3ccc1c1[nH]c3ccc(Br)cc3c21 | -12.5% (active) |
| COc1cnc2c(c1)C(=O)c1c-2n(CCCNC2=NCCS2)c(=O)c2cc(Cl)ccc12 | -4.65% (active) |
| CCOC(=O)CNC | 101% |
| COc1cc2c(c(O)c1Br)C(=O)c1c(O)cc(C[C@H](C)O)cc1[C@H]2[C@H]1c2cc(C[C@H](C)O)cc(O)c2C(=O)c2c1cc(OC)c(Br)c2O | -14.5% (active) |
